The record followed here is PubChem BioAssay AID588458 (Sanford-Burnham Center for Chemical Genomics, 2011).

“And” between values parts separate entries of the source, which are not always exact repeats. Equal values may be shown once. The campaign covered roughly 360,000 compounds. About 3,000 (0.83%) were called active. Cut-off read from the data, not from the text of the source: active = inhibition above about 50%; inactive = the rest. The entries come from a sample that favours actives as a whole. Where a structure was tested more than once in an assay, its records may differ in their call.

DNA (cytosine-5)-methyltransferase 1 (Homo sapiens), sequence (P26358 504-1616 limits assumed): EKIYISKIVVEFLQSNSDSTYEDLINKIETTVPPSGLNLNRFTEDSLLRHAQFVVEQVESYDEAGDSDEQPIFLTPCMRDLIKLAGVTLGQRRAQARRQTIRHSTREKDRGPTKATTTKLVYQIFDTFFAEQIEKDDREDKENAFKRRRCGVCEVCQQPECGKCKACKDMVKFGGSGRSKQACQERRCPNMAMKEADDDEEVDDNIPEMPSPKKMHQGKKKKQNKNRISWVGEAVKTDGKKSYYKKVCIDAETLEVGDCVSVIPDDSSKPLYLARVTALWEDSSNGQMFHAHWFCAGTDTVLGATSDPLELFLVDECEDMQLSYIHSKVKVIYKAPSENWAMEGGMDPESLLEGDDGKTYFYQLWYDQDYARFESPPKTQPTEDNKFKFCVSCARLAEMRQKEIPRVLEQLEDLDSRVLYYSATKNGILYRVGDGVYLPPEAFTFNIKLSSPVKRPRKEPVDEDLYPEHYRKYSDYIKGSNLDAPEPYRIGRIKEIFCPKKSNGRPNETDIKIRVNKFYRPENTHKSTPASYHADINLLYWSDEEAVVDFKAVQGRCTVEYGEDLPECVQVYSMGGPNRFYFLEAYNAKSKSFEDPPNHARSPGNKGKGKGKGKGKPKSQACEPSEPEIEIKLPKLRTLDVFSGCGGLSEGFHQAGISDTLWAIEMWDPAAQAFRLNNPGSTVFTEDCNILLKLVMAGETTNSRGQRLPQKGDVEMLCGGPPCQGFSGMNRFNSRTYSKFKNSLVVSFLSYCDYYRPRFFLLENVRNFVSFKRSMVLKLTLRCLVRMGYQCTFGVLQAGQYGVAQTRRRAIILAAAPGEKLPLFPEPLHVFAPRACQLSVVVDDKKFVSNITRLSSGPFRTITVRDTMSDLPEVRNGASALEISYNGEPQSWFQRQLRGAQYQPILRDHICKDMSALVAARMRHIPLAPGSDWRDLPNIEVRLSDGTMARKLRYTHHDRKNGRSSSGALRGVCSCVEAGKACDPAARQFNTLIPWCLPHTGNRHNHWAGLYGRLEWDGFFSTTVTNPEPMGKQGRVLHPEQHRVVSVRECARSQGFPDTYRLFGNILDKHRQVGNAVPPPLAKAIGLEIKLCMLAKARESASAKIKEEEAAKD

The assay has as its target DNA (cytosine-5)-methyltransferase 1 (Homo sapiens) (UniProt P26358). As to the kind of experiment: human DNMT1 methyltransferase inhibitors, primary screen, biochemical, molecular beacon, fluorescence, HinP1I cleavage, uHTS (AID 588458). As to conditions: at 10 µM, stronger effect = higher value.
As to `CC(=O)Nc1ccc(SCC(=O)NC(=O)c2ccc(Cl)cc2)cc1`, the inhibition (reported as % activation of signal) was 69.8% (active).
With `O=C(COc1cccc2c1CCNC2=O)NC1CCCCC1`, the inhibition (reported as % activation of signal) was 0.71% (inactive).
With `O=C(Oc1ccc(-c2nc(-c3ccccn3)no2)cc1)c1ccccc1` the figure was 52.9% (active).
With `Cc1ccc(NC(=O)c2cnc(SCC(=O)NCC3CCCO3)n(C)c2=O)cc1` (stereo not given) the figure was -0.68% (inactive); with `Cc1nnc(N(Cc2ccco2)C(=O)c2ccno2)s1`, -1.27% (inactive).
With `COC(=O)/C=C\C(=O)Nc1cccc([N+](=O)[O-])c1` the figure was 1.93% (inactive); with `COC(=O)c1ccc(C2NC(=O)NC(C)=C2C(=O)N(C)C)cc1` (stereo not given), 0.97% (inactive); with `C=CC1=C(C(=O)O)N2C(=O)[C@@H](NC(=O)/C(=N/OCC(=O)O)c3csc(N)n3)[C@H]2SC1`, -43.7% (inactive).
Take `CSc1ccccc1NC(=O)C(C)N1C(=O)c2ccccc2S1(=O)=O` (stereo not given): the inhibition (reported as % activation of signal) was -0.34% (inactive).
With `O=C(NCCN1C(=O)S/C(=C\c2cccnc2)C1=O)c1cccc(OC(F)F)c1` the figure was -3.23% (inactive); with `CCCOc1ccc2c3c(c(=O)oc2c1OCCC)CCC3`, 5.15% (inactive).
In the case of `NNc1cccc(C=Cc2ccccc2)cc1=O`, the inhibition (reported as % activation of signal) is 75.5% (active).
For `CCOC(=O)N1CC=C2C(C#N)=C(N)C(C#N)(C#N)[C@H](c3cccs3)[C@H]2C1`, the inhibition (reported as % activation of signal) was 70.4% (active).
In the case of `CO/N=C(\C(=O)N[C@@H]1C(=O)N2C(C(=O)O)=C(COC(C)=O)CS[C@H]12)c1csc(N)n1` (stereo in doubt), the inhibition (reported as % activation of signal) was 20.2% (inactive) and 7.93% (inactive) and 65.2% (active).
With `CC1(C)C2CC=C(/C=N/NC(=O)c3ccc(Cl)cc3)C1C2` (stereo not given) the figure was 2.7% (inactive); with `CCc1ccc(OC2(C)CCN(CCOc3ccc(C)cc3)C2)cc1` (stereo not given), 1.94% (inactive).
With `CCOC(=O)c1c(NC(=O)CSc2nccc(=O)[nH]2)sc(C)c1C` the figure was 0.32% (inactive); with `O=c1c2cc([N+](=O)[O-])ccc2nc2n1CCC2`, 2.73% (inactive); with `Cc1cccc(C)c1OCCN1CCOCC1`, 0.32% (inactive).
For `COc1ccc(/C=C/C(=O)c2c(O)cc(OC)cc2OC)cc1` the value was -2.91% (inactive).
In the case of `CC(C)(C)NC(=O)CSc1nnc(NC(=O)CCc2ccccc2)s1`, the inhibition (reported as % activation of signal) was -0.32% (inactive).
With `CCCCc1nc2cc(C(=O)N3CCCCC3CCO)ccc2o1` (stereo not given) the figure was 0.96% (inactive).
For `N#Cc1c(NC(=O)CCCN2C(=O)c3ccccc3C2=O)oc(-c2ccccc2)c1-c1ccccc1` the value was -7.82% (inactive); for `CC1CCCCC1NC(=O)c1cc(=O)[nH]c2ccccc12` (stereo not given), 3.02% (inactive).
With `CCOc1cc(NC(=S)NCc2ccco2)c(OCC)cc1NC(=O)c1ccco1` the figure was -8.9% (inactive).
For `O=C(O)C1CCC(CNS(=O)(=O)c2ccc(Br)cc2)CC1` (stereo not given), the inhibition (reported as % activation of signal) was 0.46% (inactive).
With `O=C(NCCc1cccc(F)c1)C1CC(O)CN1C(=O)Nc1ccccc1` (stereo not given) the figure was 7.51% (inactive).
With `Cc1nnc(N/N=C/c2ccccn2)[nH]c1=O` the figure was 5.44% (inactive).
With `OCC(O)C1OCOC(C(O)CO)C1O` (stereo not given) the figure was -1.63% (inactive).
Take `CCC/C=C(\CCC)C(NC(=O)Cc1ccccc1)c1ccc(C(=O)OC)cc1` (stereo not given): the inhibition (reported as % activation of signal) is 64.2% (active).
For `N#Cc1ccccc1NC(=O)c1ccc2c(c1)OCO2` the value was 2.15% (inactive).
With `O=C(CN1CCN(c2ncccn2)CC1)Nc1ccccc1C(F)(F)F` the figure was 1.55% (inactive).
For `CCC1(C)Cc2c(sc3[nH]c(=S)n(Cc4ccccc4)c(=O)c23)CO1` (stereo not given) the value was -3.04% (inactive); for `CCOc1ccc(NC(=O)c2ccc(NC(=O)COC(=O)c3ccc(NC(=O)CC#N)cc3)cc2)cc1`, 61.4% (active); for `CC(C)(C)OC(=O)C[C@@H]1C/C=C\C[C@@H](CC(=O)N[C@@H](CO)Cc2ccccc2)C(=O)N2CCC[C@H]2COC1=O`, 1.28% (inactive).
`O=C(c1cccs1)N1CCC(c2nc3ccccc3s2)CC1`: the inhibition (reported as % activation of signal) is 73.8% (active).
With `COC(=O)COc1ccc2c(c1C)O/C(=C\c1ccco1)C2=O` the figure was -2.61% (inactive).
For `COc1ccc(NCc2nnc(SCc3ccccc3)n2-c2ccc(OC)cc2)cc1` the value was -3.05% (inactive); for `COC(=O)CCCCC1=CCC2C(=O)C=C(O)C2C1` (stereo not given), 92.7% (active); for `COc1ccc(S(=O)(=O)N2CCCCC2c2cc(C(=O)NCc3ccc(F)cc3)no2)cc1` (stereo not given), 6.18% (inactive).
For `CC1(Oc2ccc(Cl)cc2)CCN(Cc2csc3ccccc23)C1` (stereo not given) the value was 1.6% (inactive).
Consider `O=C(COC(=O)C1CCCCC1)Nc1ccc([N+](=O)[O-])cc1`, for which the inhibition (reported as % activation of signal) is -1.74% (inactive).
For the compound `COc1ccc(Cl)cc1S(=O)(=O)Nc1cccc(C(=O)O)c1`, the inhibition (reported as % activation of signal) is -3.3% (inactive).
With `O=C(Nc1ccc(N2CCN(C(=O)C3CC3)CC2)cc1)c1cccs1` the figure was -1.58% (inactive); with `CCOc1ccc(NC(=O)CSc2ncnc3c2sc2ccccc23)cc1`, 11.2% (inactive); with `CCCCN(C=O)c1c(CC)nc2c(OCCC3CCCCC3)cccn12`, -6.04% (inactive).
With `COC(=O)c1ccc(C(=O)NC2CC(C)(C)Cc3c2cnn3-c2ccc(F)cc2)nc1` (stereo not given) the figure was -1.04% (inactive); with `CCOC(=O)c1c(-c2cccc(N)c2)cn2ccccc12`, 2.56% (inactive); with `O=C1C(Cl)=C(Oc2ccccc2)C(=O)c2ccccc21`, 78.2% (active).
For `O=C(CCC1CCCN(C(=O)c2ccc(F)c(F)c2)C1)N1CCN(c2ccccn2)CC1` (stereo not given) the value was 3.2% (inactive); for `COc1ccc(Cl)cc1NC(=O)CN(C)C(=O)c1cn(-c2ccccc2)nc1-c1cccs1`, -24.5% (inactive).
For the compound `CC(C)Oc1ccc(S(=O)(=O)N2CCOCC2)cc1NC(=O)C1CCCC1`, the inhibition (reported as % activation of signal) is 4.21% (inactive).
With `Cc1nc2sc(C(c3ccco3)N3CCC4(CC3)OCCO4)c(O)n2n1` (stereo not given) the figure was -3.42% (inactive).
For `COc1cc(NS(=O)(=O)c2ccc(N/C=C(\C=O)c3nc4cc(Cl)ccc4o3)cc2)nc(OC)n1` the value was -2.63% (inactive); for `CC(=O)Nc1ccc(Nc2c3ccccc3nc3ccccc23)cc1`, 57.2% (active); for `O=S(=O)(c1cccc(-c2nnc(SC(F)F)n2-c2ccccc2)c1)N1CCCCC1`, -1.8% (inactive).
With `CCc1nc(SCC(=O)Nc2ccccc2OC)n[nH]1` the figure was 0.12% (inactive); with `O=C(NC1(C(F)(F)F)NC(=O)N(Cc2cccnc2)C1=O)c1ccccc1Cl` (stereo not given), 5.41% (inactive); with `CC/C=C/C(=O)N1CC2(CC(c3cccc(NC(=O)CC)c3)=NO2)C[C@H]1C(N)=O` (stereo not given in full), 5.63% (inactive).
On to `O=C(N/N=C/c1cccc(OC(=O)c2ccc([N+](=O)[O-])cc2)c1)c1cccnc1`, for which the inhibition (reported as % activation of signal) is 2.43% (inactive).
Turning to `Nc1c(C(=O)O)cnn1-c1ccccc1`, the inhibition (reported as % activation of signal) is -0.06% (inactive).
With `COc1ccc(CNC(=O)C(NS(=O)(=O)c2cccc3nsnc23)C(C)C)cc1` (stereo not given) the figure was 2.57% (inactive); with `O=C(COc1ccc(/C=N/NC(=O)c2ccc(O)cc2)cc1)Nc1ccc([N+](=O)[O-])cc1`, 54% (active).
For `CCCCNC(=O)C1CCCNC1=O` (stereo not given), the inhibition (reported as % activation of signal) is 2.28% (inactive).
For `Oc1c(C(c2ccco2)N2CCC3(CC2)OCCO3)sc2ncnn12` (stereo not given) the value was 84.4% (active).
As to `Cc1cc(O)c(C(=O)/C=C/c2c(F)c(F)c(F)c(F)c2F)c(=O)o1`, the inhibition (reported as % activation of signal) was 59.4% (active).
For `COc1ccc(NC(=O)CCCC(=O)c2ccccc2)cc1` the value was 0.13% (inactive); for `CCOC1=C2[C@H]([C@H]3C(=O)N(c4ccccc4)C(=O)[C@H]3C1)[C@@H](c1ccccc1)N(S(=O)(=O)c1ccc(C)cc1)[C@H]2c1ccccc1`, 0.54% (inactive); for `O=C(c1ccco1)N1CCN(C(=O)C2CCCN(S(=O)(=O)c3cccc4nsnc34)C2)CC1` (stereo not given), 0.5% (inactive).
For `Nc1nc2c(ncn2[C@@H]2O[C@H](CNS(=O)(=O)N3CCc4ccccc4C3)[C@@H](O)[C@H]2O)c(=O)[nH]1` the value was 0.15% (inactive).
In the case of `COCCCC1CCN(C(=O)C2CCC(=O)N(C3CCCCCC3)C2)CC1` (stereo not given), the inhibition (reported as % activation of signal) is -2.02% (inactive).
With `Cc1ccc2nc(SC(C)C(=O)NCc3ccco3)[nH]c2c1` (stereo not given) the figure was -2.41% (inactive).
With `O=C1CC(c2ccccc2)CC(O)=C1C=NCCN1CCOCC1` (stereo not given) the figure was 0.18% (inactive); with `Cc1ccc(NC(=O)Cn2c(=O)n(CCC(=O)NC3CCN(Cc4ccccc4)CC3)c(=O)c3ccccc32)cc1`, 1.32% (inactive).
For `Cc1ccc(-c2nnc(-c3ccc(NC(=O)c4cccs4)cc3)o2)cc1` the value was 62.6% (active).
With `COc1cccc(NC(=O)CSc2nccn(-c3ccc4c(c3)OCCO4)c2=O)c1`, the inhibition (reported as % activation of signal) is 0.94% (inactive).
For `Cc1ccc(C)c(-c2nnc(NC(=O)CS(=O)(=O)c3ccccc3)o2)c1` the value was 2.2% (inactive); for `CCOC(=O)C1(Cc2ccc(Cl)cc2)CCN(C(=O)C2=NNC(=O)CC2)CC1`, -1.13% (inactive); for `Nc1cc2c(cc1Br)-c1ccc(F)cc1C2=O`, 71.6% (active).
For `COc1cc(F)ccc1-c1cc(C(=O)NCC2CCCCC2)[nH]n1` the value was -0.63% (inactive).
With `Cc1ccc(S(=O)(=O)N2CCN=C2SCc2c(F)cccc2Cl)cc1` the figure was -1.13% (inactive); with `O=C(NCCS(=O)(=O)c1ccc(Br)cc1)c1ccccc1Cl`, 2.79% (inactive).
Regarding `Cc1ccc(/C=C/C(=O)Nc2ccc([N+](=O)[O-])c(NC(=O)/C=C/c3ccc(C)o3)c2)o1`, the inhibition (reported as % activation of signal) was 86.1% (active).
For the compound `CC(C)c1cc(C(=O)N/N=C/c2ccoc2)c(O)c(C(C)C)c1`, the inhibition (reported as % activation of signal) is 13.8% (inactive).
For `COc1ccc(C)cc1NC(=O)c1cc(-c2ccccc2)nc2c1cnn2C(C)C` the value was -4.87% (inactive).
